Data from PubChem BioAssay (NCATS).
Records with an inconclusive call do not appear. The source made the active and inactive calls. Unless noted, calls come from the whole dose curve; as a rule, active = well fitted curve in the direction sought with a large enough effect; inconclusive = small, poorly fitted or top-dose-only effect, or another doubt; inactive = no such curve, though single readings can be large; an effect the other way counts as inactive or inconclusive. Bridge positions count the residues as written; N and C are the ends. Square brackets hold non-standard residues; d marks the D form. Peptide text beside a SMILES is read from it. * marks the point of attachment. Octanoyl(6-Me) = CCC(C)CCCCC(=O)*; Dab = NCC[CH](N)C(=O)O

Columns and labels:
[1] = Cell Viability - LYMP2-025 (AID 976)
Summary of the method: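 Cytotoxicity read as loss of intracellular ATP (luciferase luminescence) after 24 h compound treatment at 37 C. Uses LYMP2-025 lymphoblastoid cells in 1536-well format; Hill-equation modelling gives AC50; tetraoctylammonium bromide as positive control.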

[2] = Cell Viability - LYMP2-002 (AID 977)
Summary of the method: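 In this qHTS viability screen, 2500 human lymphoblastoid cells per well receive compound for 24 hr at 37 C, and luciferase-based ATP luminescence gives the viability signal. Tetraoctylammonium bromide serves as positive control.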

[3] = Cell Viability - LYMP2-006 (AID 978); note: nearly all actives have a fitted effect of over 60% in size
Summary of the method: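 qHTS, 1536-well; 2500 cells/well, 5 hr 37 C; cpd 24 hr 37 C; CellTiter-Glo 30 min RT; luminescence. Tetraoctylammonium bromide pos. ctrl. AC50 via Hill eqn.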

[4] = Cell Viability - LYMP2-007 (AID 979);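 note: cells exposed to compound for 24 h before reading; nearly all actives have a fitted effect of over 60% in size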
Summary of the method: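 AC50 values come from Hill-equation fits of luminescent intracellular ATP (CellTiter-Glo, 30 min, room temperature) following 24 h compound exposure at 37 C. Cells: LYMP2-007 lymphoblastoid line, 2500 per well, in complete culture medium.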

[5] = Cell Viability - LYMP2-008 (AID 980); note: nearly all actives have a fitted effect of over 60% in size
Summary of the method: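 Cytotoxicity determined from ATP-dependent luciferase luminescence (CellTiter-Glo) following 24 h compound exposure of human lymphoblastoid LYMP2-008 cells at 37 C. Concentration-response data fitted to the Hill equation to give AC50.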

[6] = Cell Viability - LYMP2-010 (AID 981); note: nearly all actives have a fitted effect of over 55% in size
Summary of the method: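 CellTiter-Glo ATP luminescence measured cytotoxicity after 24 h compound exposure at 37 C. LYMP2-010 cells were seeded at 2500/well, with tetraoctylammonium bromide as control; concentration-response curves gave AC50 values by the Hill equation.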

[7] = Cell Viability - LYMP2-012 (AID 982);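 note: cellular ATP by luciferase luminescence where a drop means cytotoxicity; cells exposed to compound for one day before reading; nearly all actives have a fitted effect of over 55% in size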
[8] = Cell Viability - LYMP2-014 (AID 983); note: nearly all actives have a fitted effect of over 50% in size
Summary of the method: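 Intracellular ATP loss, read by luciferase luminescence, measures acute cytotoxicity after 24 h compound exposure of lymphoblastoid LYMP2-014 cells (2500/well, 37 C). Concentration-response data fitted to the Hill equation for AC50.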

[9] = Cell Viability - LYMP2-016 (AID 984); note: nearly all actives have a fitted effect of over 55% in size
Summary of the method: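 qHTS, 1536-well: 2500 LYMP2-016 cells/well, 5 hr 37 C, compound added, 24 hr 37 C, CellTiter-Glo 30 min RT, luminescence. Tetraoctylammonium bromide positive control. AC50 via Hill fit.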

[10] = Cell Viability - LYMP2-018 (AID 985); note: nearly all actives have a fitted effect of over 50% in size
Summary of the method: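 Viability read as CellTiter-Glo luminescence (cellular ATP) after 24 hr compound exposure at 37 C of 2500 LYMP2-018 lymphoblastoid cells/well, pre-plated 5 hr. Hill-equation modelling gave AC50.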

[11] = Cell Viability - LYMP2-022 (AID 987); note: nearly all actives have a fitted effect of over 55% in size
Summary of the method: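 Cytotoxicity read as decreased cellular ATP (CellTiter-Glo luminescence, 30 min room temperature) after 24 hours compound exposure of 2500 lymphoblastoid LYMP2-022 cells/well at 37 C. Concentration-response data fitted with standard Hill equation for AC50.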

[12] = Cell Viability - LYMP2-024 (AID 988); note: nearly all actives have a fitted effect of over 60% in size
Summary of the method: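 Cytotoxicity was taken as a decrease in ATP (CellTiter-Glo luminescence) after 24 hr compound exposure at 37 C of LYMP2-024 lymphoblastoid cells, 2500 cells/well. Concentration-response data were fitted to the Hill equation to give AC50.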

[13] = Cell Viability - LYMP2-026 (AID 989); note: nearly all actives have a fitted effect of over 50% in size
Summary of the method: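 Cytotoxicity read as ATP-dependent luminescence (CellTiter-Glo, 30 min room temperature) after 24 h compound treatment at 37 C. LYMP2-026 lymphoblastoid line seeded at 2500 cells/well; AC50 derived by standard Hill equation.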

[14] = Cell Viability - LYMP1-002 - Assay at 24 hr (AID 993)
Summary of the method: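 qHTS cytotoxicity at 24 h: CellTiter-Glo ATP luminescence in lymphoblastoid line LYMP1-002 incubated with compound at 37 °C. Concentration-response modeled with the Hill equation for AC50; tetraoctylammonium bromide served as positive control.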

[15] = Cell Viability - LYMP1-002 - Assay at 40 hr (AID 994); note: nearly all actives have a fitted effect of over 60% in size
Summary of the method: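 Cytotoxicity was read as loss of cellular ATP (CellTiter-Glo luminescence) after 40 hr compound exposure at 37 C of 2500 LYMP1-002 lymphoblastoid cells per well. Concentration-response data were fitted with the standard Hill equation to give AC50.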

[16] = biological target: Glucocorticoid receptor (Homo sapiens) (UniProt P04150); assay: qHTS assay for small molecule antagonists of glucocorticoid receptor signaling (AID 588533; active = well fitted inhibition curve with a large enough effect in the signal ratio, with a control signal flat, not every such curve was filed as active; the % refers to the signal ratio;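 note: cells stimulated with 2 nM dexamethasone as agonist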)
Chain of Glucocorticoid receptor (Homo sapiens) (P04150 whole entry, looked up): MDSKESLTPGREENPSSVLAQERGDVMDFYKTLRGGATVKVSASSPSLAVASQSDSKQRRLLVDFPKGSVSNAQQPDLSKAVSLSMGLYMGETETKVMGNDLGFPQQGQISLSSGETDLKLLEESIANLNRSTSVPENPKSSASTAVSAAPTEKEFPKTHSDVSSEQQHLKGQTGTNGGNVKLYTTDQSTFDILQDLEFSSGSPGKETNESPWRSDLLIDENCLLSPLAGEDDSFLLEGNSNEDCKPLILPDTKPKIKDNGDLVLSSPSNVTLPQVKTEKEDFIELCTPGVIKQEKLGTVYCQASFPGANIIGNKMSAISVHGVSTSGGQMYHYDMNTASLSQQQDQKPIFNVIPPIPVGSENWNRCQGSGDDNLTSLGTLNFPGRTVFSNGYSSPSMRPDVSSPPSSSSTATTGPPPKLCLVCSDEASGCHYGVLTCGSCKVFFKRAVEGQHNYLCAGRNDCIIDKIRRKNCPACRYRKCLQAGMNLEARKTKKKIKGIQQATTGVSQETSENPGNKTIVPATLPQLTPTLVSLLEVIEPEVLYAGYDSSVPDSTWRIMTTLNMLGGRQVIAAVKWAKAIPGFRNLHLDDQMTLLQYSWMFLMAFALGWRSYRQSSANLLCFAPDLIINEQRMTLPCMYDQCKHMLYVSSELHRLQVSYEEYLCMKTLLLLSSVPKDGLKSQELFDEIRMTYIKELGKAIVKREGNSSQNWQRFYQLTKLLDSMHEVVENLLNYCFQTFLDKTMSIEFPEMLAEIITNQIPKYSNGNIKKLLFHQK
Summary of the method: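 Antagonist-mode qHTS: compound titrations added to GRE-bla HeLa cells, then dexamethasone 2 nM final; 18 h, 37 C. CCF4 FRET fluorescence normalized to dexamethasone and DMSO; IC50 from Hill fit.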

CP192 = assay: qHTS profiling for inhibitors of Plasmodium falciparum proliferation (AID 504749); note: nearly all actives have a fitted effect of over 60% in size; note: potency is the fitted concentration of half-maximal effect; details: P. falciparum in erythrocytes, SYBR Green DNA, 72 h; series mostly up to 28.7 µM
Summary of the method: (§1)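 Quantitative HTS: compounds pinned into medium, infected erythrocytes added (0.3% parasitemia, 2.5% hematocrit), 72 h culture at 37 C under 5% CO2. Saponin/Triton lysis with SYBR Green I, overnight RT, then fluorescence read.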

CP291 = assay: as above; details: P. falciparum in erythrocytes, SYBR Green DNA, 72 h; series mostly up to 28.7 µM
Summary of the method: as §1

CP335 = assay: as above; details: P. falciparum in erythrocytes, SYBR Green DNA, 72 h; series mostly up to 28.7 µM
Summary of the method: as §1

GB4 = assay: as above; details: P. falciparum in erythrocytes, SYBR Green DNA, 72 h; series mostly up to 28.7 µM
Summary of the method: as §1

Measured: Potency

O=C1CCc2ccccc2O1
not listed: CP192 | CP291 | CP335 | GB4
inactive: all other assays above

Nc1nc(Cl)nc2c1ncn2C1CC(O)C(CO)O1 (centres undefined)
inactive: CP192 | CP291 | CP335 | GB4

O=NCc1ccc([N+](=O)[O-])o1
active: GB4 13500 nM
inactive: CP192 | CP291 | CP335

Cc1cccc(O)c1
inactive: [16]

CC(=O)O[C@@]12CO[C@@H]1C[C@H](O)[C@@]1(C)C(=O)[C@H](O)C3=C(C)[C@@H](OC(=O)C(O)[C@@H](NC(=O)OC(C)(C)C)c4ccccc4)C[C@@](O)([C@@H](OC(=O)c4ccccc4)[C@H]21)C3(C)C (some centres undefined)
active: CP192 26.9 nM | CP291 37.9 nM | CP335 21.3 nM | GB4 30.1 nM

CCC(C)CCCCC(=O)NC(CCN)C(=O)NC(C(=O)NC(CCN)C(=O)NC1CCNC(=O)C(C(C)O)NC(=O)C(CCN)NC(=O)C(CCN)NC(=O)C(CC(C)C)NC(=O)C(Cc2ccccc2)NC(=O)C(CCN)NC1=O)C(C)O (centres undefined) ({Octanoyl(6-Me)}-[Dab]T[Dab][Dab][Dab]FL[Dab][Dab]T; lactam 4-C; configuration not given here)
inactive: CP192 | CP291 | CP335 | GB4

Cc1cc(CC(C)CC(C)(C)C)n(O)c(=O)c1 (centres undefined)
active: CP192 2390 nM | CP291 1900 nM | CP335 1690 nM | GB4 1510 nM

O=S(=O)(O)c1ccccc1
not listed: CP192 | CP291 | CP335 | GB4
inactive: all other assays above

CCN1/C(=C/C=C/C=C/c2sc3ccccc3[n+]2CC)Sc2ccccc21
active: CP192 5360 nM | CP291 13500 nM | CP335 1070 nM | GB4 7570 nM

O[C@@H]([C@H](O)[C@@H](O)CBr)[C@@H](O)CBr
not listed: [16] | CP192 | CP291 | CP335 | GB4
inactive: all other assays above

CCC(=O)O[C@@H](OP(=O)(CCCCc1ccccc1)CC(=O)N1C[C@H](C2CCCCC2)C[C@H]1C(=O)O)C(C)C (some centres undefined)
inactive: CP192 | CP291 | CP335 | GB4

CC1(C)S[C@@H]2[C@H](NC(=O)COc3ccccc3)C(=O)N2[C@H]1C(=O)O
inactive: CP192 | CP291 | CP335 | GB4

CC1CCC(C(C)C)C(OC(=O)c2ccccc2O)C1 (centres undefined)
inactive: CP192 | CP291 | CP335 | GB4

O=C(O)c1ccccc1C(c1ccc(O)cc1)c1ccc(O)cc1
not listed: CP192 | CP291 | CP335 | GB4
inactive: all other assays above

c1ccc2scnc2c1
not listed: CP192 | CP291 | CP335 | GB4
inactive: all other assays above

Cc1c(N=C=O)cccc1N=C=O
not listed: CP192 | CP291 | CP335 | GB4
inactive: all other assays above

Cc1ccccc1C
not listed: CP192 | CP291 | CP335 | GB4
inactive: all other assays above

Nc1ccc(S(=O)(=O)O)cc1
not listed: [16] | CP192 | CP291 | CP335 | GB4
inactive: all other assays above

COC(=O)CCCCC(=O)OC
not listed: CP192 | CP291 | CP335 | GB4
inactive: all other assays above

CO[C@@H]1[C@@H](OC2OC(C)C(OC3CC(C)(O)C(OC(=O)CC(C)C)C(C)O3)C(N(C)C)C2O)[C@@H](CC=O)C[C@@H](C)C(=O)/C=C\C2O[C@H]2C[C@@H](C)OC(=O)C[C@H]1OC(C)=O (some centres undefined)
active: CP291 6750 nM | CP335 6750 nM | GB4 13500 nM
inactive: CP192

O=C(O)c1ccc(O)cc1O
not listed: CP192 | CP291 | CP335 | GB4
inactive: all other assays above
